Measured values as given in PubChem BioAssay (NCI).
Compounds without any hit were thinned out: in the full panel of roughly 83,000, 20% have a hit.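 Method: cells in 96-well plates; compound added at one concentration; 48 h incubation; percent growth measured; values under 10 scored active.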 Unmarked numbers belong to inactive results. Calls of active or inactive are those of the source.

What follows are compounds tested on MDA-MB-468 breast (assay: NCI-60 one-dose screen, 48 h (100 = growth as untreated, 0 = no growth, -100 = all killed)). Details: 10 µM unless noted.

SMILES | growth
O=C1c2ccccc2C(=O)c2c([N+](=O)[O-])ccc(Cl)c21 | -5.53% (active)
CCCCN(CCCC)CC(O)CN(CC)CC (centres undefined) | 101%
Cn1cc(-c2nn3c(=O)cc(-c4ccccc4)nc3s2)c2cc(F)ccc21 | 38.9%
CC[N+](CCCCCCCCCC[N+](CC)(c1ccccn1)c1ccccn1)(c1ccccn1)c1ccccn1 | -1.91% (active)
COc1cc(/C=N/n2cnc3oc(-c4ccccc4)cc3c2=N)cc(CN2CCCC2)c1O | 82%
Oc1cccc2oc(=S)[nH]c12 | 105%
Cc1cc2cn3c4ccc(O)cc4nc(N)c3c2cc1C | -9.7% (active)
COc1ccc2[nH]cc(C(c3cc(F)cc(F)c3)c3c[nH]c4ccc(OC)cc34)c2c1 | 89.6%
Fc1ccc(NC(c2ccc(F)cc2)C2CCN(CCCCc3ccccc3)CC2)cc1 (centres undefined) | 7.21% (active)
COc1ccc(OC)c(/C=C2\Oc3cc(O)ccc3C2=O)c1 | 102%
CCCCCCN(CCCCCC)c1ccc(/C=C2/SC(=O)NC2=O)c(C)c1 | 80.6%
C#CCOc1cccc(Nc2ncnc3c2ncn3C2CCN(C(=O)CCl)C2)c1 (centres undefined) | -65.7% (active)
CCOC(=O)c1c(NS(=O)(=O)c2ccc(C)cc2)sc2c1CCC1(C2)OCCO1 | 87.6%
COc1ccc2c(N)ncc(C#Cc3cc(C(=O)Nc4ccc(CN5CCN(C)CC5)c(C(F)(F)F)c4)cnc3C)c2c1 | 46.7%
C=C1CCC2C3(C)COC(c4ccccc4)OC3CCC2(C)C1C/C=C1/C(=O)OCC1O (centres undefined) | 30.6%
CN(C(=O)c1ccccc1)N(C)C(=O)c1ccccc1 | 120%
COc1ccc(/C=C/c2c(C(C)=O)c(C)nc3ccccc23)cc1 | 39.6%
OCc1cn(-c2ccc(Cl)cc2)nc1-c1ccc(O)cc1 | 107%
CC(C)N=C1CCCC1C(=S)SSC(=S)C1CCCC1=NC(C)C (centres undefined) | 63.6%
OCCNC(=S)Nc1ccc(-c2nc(N3C[C@H]4CC[C@@H](C3)O4)c3cccn3n2)cc1 | -24.6% (active)

SMILES | growth
CC(=O)c1c[nH]c2ccc(-c3ccnc(Nc4ccc(NC(=O)C5CCCC5)c(CN5CCOCC5)c4)n3)cc12 | -53.9% (active)
O=C(/C(=C\c1ccc([N+](=O)[O-])cc1)S(=O)Cc1ccc(Cl)cc1)c1ccc(Cl)cc1 (centres undefined) | 74%
c1ccc2c(c1)CCCc1nnc3nc4ccccc4n3c1-2 | 29.9%
Cn1cc(-c2nonc2-c2cn(C)c3ccc(F)cc23)c2cc(F)ccc21 | 60.1%
CC(C)Cc1ccc(C(C)C(=O)NCc2c[nH]c3ccc(Cl)cc23)cc1 (centres undefined) | 80.7%
COC(=O)c1nc(-c2ccccc2)oc1S(=O)(=O)n1nc(-c2ccccc2)cc1N | 74.6%
CCOc1ccc(Br)cc1/C=N\N=C\c1cc(Br)ccc1OCC | 128%
Fc1ccc2[nH]c3c(NCCCN4CCOCC4)ncnc3c2c1 | 73.2%
Cc1cc(NC(=O)C2c3ccccc3C(=O)N(CC(C)C)C2c2cccs2)no1 (centres undefined) | -56.6% (active)
COc1ccc(C2=NN(C=O)C(c3ccc(Oc4nc5c(c(=O)n(C)c(=O)n5C)n4C)c(OC)c3)C2)cc1 (centres undefined) | 73.6%
CC(C)(C)c1ccc(S(=O)(=O)O)s1 | 109%
O=C(/C=C/c1sc(Cl)nc1Cl)c1ccccc1 | 55.3%
CSc1ccc2c3c(n(CCCn4ccnc4)c(=O)c2c1)-c1ccccc1C3=O | 18.2%
Cc1cc(Nc2nc(N[C@@H](C)c3ncc(F)cn3)ncc2Cl)n[nH]1 | 100%
COc1ccc(OC)c(C(=O)/C=C/c2cc3c(c(OC)c2OC)OCO3)c1 | 33.5%
O=C(NS(=O)(=O)c1ccccc1)n1cc(-c2ccncc2)c(-c2ccc(Cl)c(O)c2)n1 | 96.5%
COc1cccc(C(=O)Nc2cccc(NC(=O)c3ccccn3)c2)c1 | 105%
Cc1cc(C(=O)O)c(N)c(C)n1 | 120%
COC(=O)C1CCc2sc3ncnc(Nc4cn[nH]c4C(=O)Nc4ccc(CN5CCN(C)CC5)cc4)c3c21 (centres undefined) | 37.3%
